According to the supplement of paper PMC8975748:
Where a name gives a salt, the structure may show the parent alone. ± gives the standard deviation of the averaged measurements.

Legend:
[1] = system: Saccharomyces cerevisiae BY4741 SeMeCo community; assay: z-score of prototroph abundance vs DMSO median; higher = larger share of this subpopulation than in DMSO controls; settings: 10 µM; 24 h; SM minimal medium; subpopulation (auxotrophy): Prototroph
Summary of the method: (§1)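 Subpopulation abundance was reported as a z-score against the median of vehicle wells. The Saccharomyces cerevisiae BY4741 community, carrying four plasmids that each restored one auxotrophy and encoded a distinct fluorescent protein, was grown 24 h in minimal SM medium in 384-well plates holding library drugs at 10 µM final. Cells were paraformaldehyde-fixed and imaged by automated confocal microscopy, with single-auxotroph fluorescent strains used for thresholds and autofluorescence correction.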

[2] = system: Saccharomyces cerevisiae BY4741 SeMeCo community; assay: z-score of subpopulation abundance vs DMSO median, subpopulation auxotrophic for M; higher = larger share of this subpopulation than in DMSO controls; settings: 10 µM; 24 h; SM minimal medium; subpopulation (auxotrophy): M
Summary of the method: as §1

[3] = system: Saccharomyces cerevisiae BY4741 SeMeCo community; assay: z-score of subpopulation abundance vs DMSO median, subpopulation auxotrophic for L; higher = larger share of this subpopulation than in DMSO controls; settings: 10 µM; 24 h; SM minimal medium; subpopulation (auxotrophy): L
Summary of the method: as §1

[4] = system: Saccharomyces cerevisiae BY4741 SeMeCo community; assay: z-score of subpopulation abundance vs DMSO median, subpopulation auxotrophic for U; higher = larger share of this subpopulation than in DMSO controls; settings: 10 µM; 24 h; SM minimal medium; subpopulation (auxotrophy): U
Summary of the method: as §1

[5] = system: Saccharomyces cerevisiae BY4741 SeMeCo community; assay: z-score of subpopulation abundance vs DMSO median, subpopulation auxotrophic for H; higher = larger share of this subpopulation than in DMSO controls; settings: 10 µM; 24 h; SM minimal medium; subpopulation (auxotrophy): H
Summary of the method: as §1

[6] = system: Saccharomyces cerevisiae BY4741 SeMeCo community; assay: z-score of subpopulation abundance vs DMSO median, subpopulation auxotrophic for LU; higher = larger share of this subpopulation than in DMSO controls; settings: 10 µM; 24 h; SM minimal medium; subpopulation (auxotrophy): LU
Summary of the method: as §1

[7] = system: Saccharomyces cerevisiae BY4741 SeMeCo community; assay: z-score of subpopulation abundance vs DMSO median, subpopulation auxotrophic for HM; higher = larger share of this subpopulation than in DMSO controls; settings: 10 µM; 24 h; SM minimal medium; subpopulation (auxotrophy): HM
Summary of the method: as §1

[8] = system: Saccharomyces cerevisiae BY4741 SeMeCo community; assay: z-score of subpopulation abundance vs DMSO median, subpopulation auxotrophic for HU; higher = larger share of this subpopulation than in DMSO controls; settings: 10 µM; 24 h; SM minimal medium; subpopulation (auxotrophy): HU
Summary of the method: as §1

[9] = system: Saccharomyces cerevisiae BY4741 SeMeCo community; assay: z-score of subpopulation abundance vs DMSO median, subpopulation auxotrophic for UM; higher = larger share of this subpopulation than in DMSO controls; settings: 10 µM; 24 h; SM minimal medium; subpopulation (auxotrophy): UM
Summary of the method: as §1

[10] = system: Saccharomyces cerevisiae BY4741 SeMeCo community; assay: z-score of subpopulation abundance vs DMSO median, subpopulation auxotrophic for HL; higher = larger share of this subpopulation than in DMSO controls; settings: 10 µM; 24 h; SM minimal medium; subpopulation (auxotrophy): HL
Summary of the method: as §1

[11] = system: Saccharomyces cerevisiae BY4741 SeMeCo community; assay: z-score of subpopulation abundance vs DMSO median, subpopulation auxotrophic for HLU; higher = larger share of this subpopulation than in DMSO controls; settings: 10 µM; 24 h; SM minimal medium; subpopulation (auxotrophy): HLU
Summary of the method: as §1

[12] = system: Saccharomyces cerevisiae BY4741 SeMeCo community; assay: z-score of subpopulation abundance vs DMSO median, subpopulation auxotrophic for HLM; higher = larger share of this subpopulation than in DMSO controls; settings: 10 µM; 24 h; SM minimal medium; subpopulation (auxotrophy): HLM
Summary of the method: as §1

[13] = system: Saccharomyces cerevisiae BY4741 SeMeCo community; assay: z-score of subpopulation abundance vs DMSO median, subpopulation auxotrophic for HUM; higher = larger share of this subpopulation than in DMSO controls; settings: 10 µM; 24 h; SM minimal medium; subpopulation (auxotrophy): HUM
Summary of the method: as §1

[14] = system: Saccharomyces cerevisiae BY4741 SeMeCo community; assay: z-score of subpopulation abundance vs DMSO median, subpopulation auxotrophic for LUM; higher = larger share of this subpopulation than in DMSO controls; settings: 10 µM; 24 h; SM minimal medium; subpopulation (auxotrophy): LUM
Summary of the method: as §1

[15] = system: Saccharomyces cerevisiae BY4741 SeMeCo community; assay: mean cell size (pixel area) (pixels); higher = larger cells; settings: 10 µM; 24 h; SM minimal medium
Summary of the method: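 Harmony analysis of automated confocal images of paraformaldehyde-fixed yeast gave the mean cell pixel area per well. The yeast was a Saccharomyces cerevisiae BY4741 community carrying four plasmids, each with a fluorescent marker and each complementing one auxotrophy, incubated for 24 h in SM medium containing drug at a final 10 µM in 384-well plates. Results are averaged over 3 replicates. Same SeMeCo high-content imaging drug screen: Selleck FDA-approved drugs at 10 µM, 24 h in SM medium, 384-well plates, 3 replicates.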

[16] = system: Saccharomyces cerevisiae BY4741 SeMeCo community; assay: z-score of subpopulation abundance vs DMSO median, subpopulation auxotrophic for HLUM; higher = larger share of this subpopulation than in DMSO controls; settings: 10 µM; 24 h; SM minimal medium; subpopulation (auxotrophy): HLUM
Summary of the method: as §1

[17] = system: Saccharomyces cerevisiae BY4741 SeMeCo community; assay: z-score of subpopulation abundance vs DMSO median, subpopulation auxotrophic for LM; higher = larger share of this subpopulation than in DMSO controls; settings: 10 µM; 24 h; SM minimal medium; subpopulation (auxotrophy): LM
Summary of the method: as §1

SMILES	z-score of prototroph abundance [1]	z-score of subpopulation abundance [2]	z-score of subpopulation abundance [3]	z-score of subpopulation abundance [4]	z-score of subpopulation abundance [5]	z-score of subpopulation abundance [6]	z-score of subpopulation abundance [7]	z-score of subpopulation abundance [8]	z-score of subpopulation abundance [9]	z-score of subpopulation abundance [10]	z-score of subpopulation abundance [11]	z-score of subpopulation abundance [12]	z-score of subpopulation abundance [13]	z-score of subpopulation abundance [14]	mean cell size [15]	z-score of subpopulation abundance [16]	z-score of subpopulation abundance [17]
CNCCCC1c2ccccc2C=Cc2ccccc21 [Protriptyline hydrochloride]	-0.57	-0.4	-0.45	0.84	0.19	0.57	-0.42	0.37	0.52	0.25	0.54	-0.07	0.54	0.28	–	–	–
C[C@@H](O)[C@H]1C(=O)N2C(C(=O)[O-])=C(SC3Cn4cnc[n+]4C3)[C@H](C)[C@H]12 (stereo partly drawn) [Biapenem]	0.75	1.3	-0.66	-0.12	-0.04	-1.32	0.51	-0.36	-0.17	-0.48	-1.25	-0.52	–	-0.49	12.11 ± 0.1	-0.81	–
COC(=O)C1=C(C)NC(C)=C(C(=O)OC(C)(C)CN(C)CCC(c2ccccc2)c2ccccc2)C1c1cccc([N+](=O)[O-])c1 (stereo not drawn) [Lercanidipine]	-0.62	0.27	1.24	-0.86	2.07	0.17	0.81	0.16	–	2.31	0.93	1.04	–	0.13	12.1 ± 0.16	1.54	0.9
CCCCCOc1ccc(-c2ccc(-c3ccc(C(=O)N[C@H]4C[C@@H](O)[C@@H](O)NC(=O)[C@@H]5[C@@H](O)[C@@H](C)CN5C(=O)[C@H]([C@@H](C)O)NC(=O)[C@H]([C@H](O)[C@@H](O)c5ccc(O)cc5)NC(=O)[C@@H]5C[C@@H](O)CN5C(=O)[C@H]([C@@H](C)O)NC4=O)cc3)cc2)cc1	-14.8	-11.7	4.48	0.13	25	5.21	0.97	17.2	1.54	31.2	21.5	42	–	9.08	12.6 ± 0.25	76	1.2
O=C1[C@@H]2[C@H]3CC[C@H](C3)[C@@H]2C(=O)N1C[C@@H]1CCCC[C@H]1CN1CCN(c2nsc3ccccc23)CC1 [lurasidone]	0.9	-0.62	0.42	-1.4	0.55	-0.67	-0.31	-0.35	-1.38	0.22	-0.09	-0.11	–	–	12.19 ± 0.019	-0.82	0.39
N[C@@H]1CONC1=O [D-Cycloserine]	-0.18	-0.07	1.05	-1	1.3	-0.16	-0.26	-0.43	-0.3	0.99	0.51	0.38	–	0.83	11.8 ± 0.15	0.69	0.54
C[n+]1ccccc1C=NO [Pralidoxime Iodide]	–	0.07	-0.18	0.58	-0.39	0.19	0.77	-0.21	0.29	0.06	-0.23	0.32	–	0.18	12.27 ± 0.1	0.03	0.72
Cc1cccc(C#Cc2ccccc2)n1	0.53	-0.25	0.06	0.22	0.06	0.12	-0.61	-0.18	-0.28	-0.06	-0.17	-0.43	–	–	–	–	–
CCC(C)(Oc1ccc(C2(c3ccc(OC(C)(CC)C(=O)O)cc3)CCCCC2)cc1)C(=O)O (stereo not drawn) [Clinofibrate]	0.14	0.41	-2.3	0.34	1.7	-0.18	-0.03	0.11	–	-0.48	0.73	–	-0.82	-1.09	13.24 ± 0.13	0.45	-1.21
